Screens as filed in PubChem BioAssay.
In the library only some 5.1% were active in any assay of this set; here they are far more common.
Tau fibril FP = tau fibrillization inhibition (FP). P10636. K18 P301L tau heparin fibrillization, Alexa594 FP, 6 h. Potency, µM (series often up to 57.7 µM), without a hit: at the top dose activity, negative = inhibition, hits mostly inhibitors. actives 0.39% (n = 280,000). AID 1468; further: potency means the concentration at half of the fitted maximal effect; nearly all actives have a fitted effect of over 55% in size
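FP of Alexa 594-tau after heparin (20 uM) induction. Substrate: human K18 P301L, 15 uM unlabeled, 0.24 uM labeled. Buffer 100 mM sodium acetate pH 7. 6 hr, 37 C.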
Tau ThT inhib = tau fibrillization inhibition (ThT binding); Potency, µM (doses to about 57.4 µM), without a hit: at the highest dose activity, negative = inhibition, hits mostly inhibitors; actives 2.1% (n = 270,000); recombinant tau K18 P301L, heparin-induced fibrillization, ThT fluorescence; further: potency means the concentration at half of the fitted maximal effect; nearly all actives have a fitted effect of over 55% in size
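K18 P301L tau (15 uM + 0.24 uM Alexa 594-tagged), heparin 20 uM, NaOAc pH 7, 6 h 37 C; ThT 30 uM, 1 h RT, ex 450/em 510 nm.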
Tau fluor cs = counter-screen for tau fibril formation inhibitors | tau K18 P301L (four-repeat tau fragment) Alexa594 fluorescence, heparin fibrillization | Potency, µM (highest dose often 57.7 µM), inactives show at the highest dose activity change, negative = decrease | actives 0.93% (n = 280,000) | AID 1463; further: potency means the concentration at half of the fitted maximal effect; nearly all actives have a fitted effect of over 55% in size
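Human K18 P301L tau (15 uM unlabeled plus 0.24 uM Alexa 594-labeled, final) in 100 mM sodium acetate pH 7 was mixed with compound and 20 uM heparin and incubated 6 hr at 37 C.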
NPSR antag = blocks cAMP signaling of the human neuropeptide S receptor. Q6W5P4. CHO-NPSR cells, cAMP TR-FRET, antagonist mode. Potency, µM (series often up to 38.3 µM), without a hit: top-dose activity change, negative = inhibition, most hits filed as inhibitors. actives 1% (n = 220,000); further: potency means the concentration at half of the fitted maximal effect; nearly all actives have a fitted effect of over 50% in size
Target sequence (Q6W5P4 whole entry, looked up): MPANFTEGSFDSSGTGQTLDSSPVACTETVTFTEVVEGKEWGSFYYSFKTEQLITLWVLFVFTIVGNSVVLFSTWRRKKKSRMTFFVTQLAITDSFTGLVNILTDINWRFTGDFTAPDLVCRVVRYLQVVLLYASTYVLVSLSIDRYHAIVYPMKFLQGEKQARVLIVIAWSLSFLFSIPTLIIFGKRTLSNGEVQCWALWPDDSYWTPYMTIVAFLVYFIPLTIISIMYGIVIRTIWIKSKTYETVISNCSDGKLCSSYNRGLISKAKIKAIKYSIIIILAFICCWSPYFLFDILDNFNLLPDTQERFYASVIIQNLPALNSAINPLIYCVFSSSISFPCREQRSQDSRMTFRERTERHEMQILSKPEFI
PNC inhibitor = inhibitors of perinucleolar compartment assembly | PC3M PTB-GFP, PNC prevalence imaging, 16 h; stronger effect = lower value | activity change (PNC), negative = inhibition, % at 10 µM | actives 3.1% (n = 140,000);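 active means readout at or below -70, meaning at least 70% loss of cells showing the perinucleolar compartment, a nuclear body marking cancer cells; inconclusive means readout between -30 and a set limit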;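 further: plate controls were DMSO wells for no effect and camptothecin positive control wells for full effect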
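Compounds are pinned in duplicate onto adhered PC3M cells stably expressing GFP-tagged PTB and incubated 16 h at 37 C. Cells are then fixed, nuclei stained with Hoechst, and PNC-positive cells counted.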
KDM4E inh = blocks human JMJD2E demethylase activity; JMJD2E catalytic domain, FDH-coupled NADH fluorescence (FDH is formaldehyde dehydrogenase); actives 1.6% (n = 230,000); Potency, µM (titrated, usually from 57.1 µM), for the others: at the top dose activity change, negative = inhibition, usual class: inhibitors; active means well fitted inhibition curve with a large enough effect, not every such curve was filed as active; inconclusive means small, poorly fitted or top-dose-only effect, or another doubt; inactive means no such curve, though single readings can be large or run the other way;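 further: potency means the concentration at half of the fitted maximal effect; 0% = wells with enzyme and -100% = buffer wells without enzyme; nearly all actives have a fitted effect of over 50% in size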
Target sequence (B2RXH2 1-337 limits assumed): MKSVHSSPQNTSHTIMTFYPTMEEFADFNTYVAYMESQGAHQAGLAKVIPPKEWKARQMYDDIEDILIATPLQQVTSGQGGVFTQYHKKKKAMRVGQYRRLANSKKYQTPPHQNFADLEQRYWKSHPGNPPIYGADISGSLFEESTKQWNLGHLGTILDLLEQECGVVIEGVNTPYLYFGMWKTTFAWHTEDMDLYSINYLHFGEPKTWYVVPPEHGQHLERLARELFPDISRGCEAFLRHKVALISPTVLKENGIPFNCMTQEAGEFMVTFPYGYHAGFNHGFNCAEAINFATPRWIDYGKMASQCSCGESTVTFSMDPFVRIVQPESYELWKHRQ
* = called active by the depositor; ? = inconclusive; / = no result given; ! = not confirmed by another sample; [ ] = dose if it differs, or a comment. Unless noted, the call rests on the fitted dose curve; in most records, active means well fitted curve in the direction sought with a large enough effect; inconclusive means small, poorly fitted or top-dose-only effect, or another doubt; inactive means no such curve, though single readings can be large; an effect the other way counts as inactive or inconclusive. Unless noted, on the % scale 0 is the no-effect control and ±100 the full control effect.

SMILES	Tau fibril FP	Tau ThT inhib	Tau fluor cs	NPSR antag	PNC inhibitor	KDM4E inh
Cc1cc(C(=O)N/N=C/c2ccc(C)o2)c2ccccc2n1	2.5%	12.7%	6.8%	18.5%	-94.3*	-2.7%
CNC(=O)c1ccc(Nc2nnc(-c3ccc(C)c(S(=O)(=O)N4CCOCC4)c3)c3ccccc23)cc1	?	-10.3%	?	/	/	/
C=CCOC(=O)N[C@H](/C(C(=O)OC)=C(\C)NCc1ccccc1)c1cccc(OC)c1	-3.5%	0.1%	-4.2%	/	/	-2.5%
COc1ccc(S(=O)(=O)c2c(SC)nn(CC(=O)Nc3ccc(C)c(Cl)c3)c2N)cc1	25.1µM*	7.2%	?	/	/	/
Cc1cccc(Cn2c(SCc3ccc(C(=O)N4CCCCCC4)cc3)nc3ccncc32)c1	-1.7%	-10.8%	-1.2%	/	/	/
Cc1c(N=c2scc(-c3ccccc3)n2C)c(=O)n(-c2ccccc2)n1C	0.7%	-11.1%	-9.4%	2.2%	/	1.3%
CC1CCN(S(=O)(=O)c2cc(C(=O)N3CCN(c4cccc(Cl)c4)CC3)n(C)c2)CC1	5.1%	-8.0%	-7.3%	/	/	/
C/C(=N\NC(=O)c1cccc(N/N=C(\C)c2cc(O)ccc2O)c1)c1cc(O)ccc1O	?	28.2µM*	?	-23.5%	/	25.1µM*
COc1ccc(C(=O)Oc2ccc(C3NC(=O)c4c(sc5c4CCN(C)C5)N3)cc2OC)cc1 (stereo unspecified)	?	3.98µM*	-27.4%	/	/	/
Cc1ccc(C(=O)/C=C\C(=O)c2ccc(C)cc2)cc1	-2.0%	-10.2%	-7.0%	?	-9.7	0.2%
O=c1cc(-c2cccc(F)c2)[nH]c2ccccc12	6.7%[126 µM]	-0.3%[126 µM]	-0.4%[126 µM]	22.3%	-91.5*	-1.2%
O=C(Nc1ccccc1)C1=C(c2ccccc2)S(=O)(=O)CCS1(=O)=O	22.4µM*	28.2µM*	-20.3%	?	/	-1.2%
COc1ccc(NC(=O)C2CCC(CNS(=O)(=O)c3ccc(Br)s3)CC2)c(OC)c1 (stereo unspecified)	-4.8%	-9.3%	-17.7%	/	/	/
CC(C)COc1cccc(C(=O)Nc2ccc(-c3nc4ncccc4o3)cc2)c1	-7.6%	?	3.8%	/	/	/
Cc1ccc(NC(c2cccc(Cl)c2)c2nnc(-c3ccccc3)o2)cc1F (stereo unspecified)	-10.5%	-8.6%	-24.6%	/	/	/
CC(=O)N1CCc2cc(Br)cc(S(=O)(=O)N3CCN(c4cccc(C(F)(F)F)c4)CC3)c21	?	-11.9%	-16.1%	/	/	/
Oc1ccccc1Nc1nc(NCc2ccccc2)c2ccccc2n1	8.6%	-18.8%	15.8µM*[quencher]	?	/	?
Cc1cc(C)cc(NS(=O)(=O)c2ccc3[nH]cc(C(=O)NCc4ccccc4Cl)c(=O)c3c2)c1	3.16µM*	5.1%	?	/	/	/
Nc1ccc2c(c1)C(=O)C(=O)c1ccccc1-2	4.0%	-2.4%	-4.2%	10µM*	-81.1*	-0.5%
Cc1ccc(C)c(NC(=O)c2cc(-c3cccnc3)nc3ccccc23)c1	-2.6%	-9.3%	-6.7%	-44.3%	/	5.1%
CCN(C1CCS(=O)(=O)C1)S(=O)(=O)c1cccs1 (stereo unspecified)	?	1.6%	-6.1%	5.3%[46.1 µM]	-106.5*	6.9%
CC(C)CC(=O)NC1CC(=O)N(c2ccc3c(c2)OCCO3)C1 (stereo unspecified)	3.9%	-3.5%	4.1%	/	/	/
CCc1cccc(NC(=O)CSc2nnc(-c3cc4occc4n3C)n2-c2ccccc2C)c1	-3.4%	-3.2%	-22.7%	/	/	/
COc1cc(OC)c(NC(=O)N2CCCn3nc(C)cc32)cc1Cl	-3.2%	0.1%	-1.7%	/	/	/
O=C(/C=C/c1ccccc1)/C=C/c1ccccc1	?	7.94µM*	-20.3%	-48.1%	?	-4.3%
SMILES	Tau fibril FP	Tau ThT inhib	Tau fluor cs	NPSR antag	PNC inhibitor	KDM4E inh
COc1ccc(Nc2nc3ccccc3c(=O)s2)c(OC)c1	6.6%	-0.6%	-0.6%	-19.0%[46.1 µM]	0.4	3.4%
N#C/C(=C/c1ccc(Br)o1)C(N)=S	-20.7%	17.8µM*	28.2µM*[quencher]	?	/	?
COc1ccccc1N1CCN(CC(=O)c2ccc3ccn(C(C)=O)c3c2)CC1	1.0%	?	-15.7%	-4.4%[46.1 µM]	-10.8	?
Cc1cc(C(=O)NN)c2cc(Br)ccc2n1	-6.9%	-8.3%	-12.4%	7.7%[46.1 µM]	-7.2	-10.8%
O=C(Nc1nnc(CC2=CCCCC2)s1)Nc1ccccc1F	-15.6%	-2.4%	-21.5%	-15.9%	/	14.4%
CC(C)Cn1c(CNC(=O)c2ccccc2)nc2ccccc21	0.4%	-8.7%	-13.6%	-17.6%[46.1 µM]	4.0	-0.1%
COc1ccccc1N1CSC2=C(C#N)C(c3ccc(SC)cc3)CC(=O)N2C1 (stereo unspecified)	?	28.2µM*	-24.4%	-8.4%[46.1 µM]	-17.0	22.4µM*
O=C(Nc1cccc(Cl)c1)Nc1nnc(CSCCOc2ccc(Cl)cc2)s1	7.94µM*	-2.0%	?	-45.1%	?	7.3%
c1ccc(N2CCN(c3nc(NCc4ccco4)c4ccccc4n3)CC2)cc1	3.3%	?	25.1µM*[quencher]	?	?	?
O=C(O)c1cccc(N2C(=O)/C(=C/c3ccc([N+](=O)[O-])cc3)C=C2c2ccccc2)c1	-9.4%	6.31µM*	?	5.01µM*	/	-23.4%
O=C1OC(NC(=O)c2ccccc2)C(n2cc(CO)nn2)=C1Cl (stereo unspecified)	?	7.08µM*	-22.7%	-9.0%[46.1 µM]	20.1	-13.3%
CCOC(=O)c1[nH]c(C)c(CCC(=O)Nc2cccc(SC)c2)c1C	1.2%	-8.0%	-29.1%	/	/	/
CCOC(=O)c1sc(N(Cc2ccccc2)C(=O)COC(=O)c2cnccn2)nc1C	6.6%	-2.4%	-23.5%	-6.6%	/	3.5%
O=c1c(O)c(-c2ccccc2)oc2cccc(O)c12	-5.1%	?	-22.0%	/	/	?
CC(=O)Nc1ccc(S(=O)(=O)NC2=C(N3CCN(c4ccc(F)cc4)CC3)C(=O)c3ccccc3C2=O)cc1	?	5.62µM*	12.6µM*[quencher]	?	0.6	?
Cc1ccc(NC(=O)c2nc(-c3ccncc3)no2)c(Cl)c1	-8.4%	13.2%	1.6%	/	/	/
Cc1cc(CN2CCN(CCC#N)CC2)c(O)c(C2(C)CCCCC2)c1	7.5%	-13.5%	-19.7%	10µM*	?	-6.4%
CC1=C(CC(=O)O)c2cc(F)ccc2/C1=C\c1ccc(S(C)=O)cc1 (stereo unspecified)	-9.7%	?	-17.1%	?	/	35.5µM*!
CC(/C=C/c1ccco1)=N\NC(=O)CNc1ccc2ccccc2c1	8.6%	7.94µM*	?	-18.4%	/	?
O=C(Nc1ccccc1)/C(=C/c1ccccc1)c1ccccc1	20µM*	-21.1%	?	-20.0%[46.1 µM]	-12.0	28.2µM*
CC(=O)Nc1cccc(C(=O)O)n1	-2.2%	-0.4%	9.7%	4.2%	/	?
COCCNc1nc(C(C)(C)C)nc2c1nnn2Cc1ccccc1Cl	4.6%	-6.6%	0.3%	-17.7%[46.1 µM]	-102.1*	8.0%
COc1ccc(/C=N/NC(=O)c2cc(-c3cccnc3)nc3ccccc23)c(OC)c1	?	-2.9%	-20.9%	-25.2%	/	?
